ELG1 repair inh = qHTS screen for small molecules that inhibit ELG1-dependent DNA repair in human embryonic kidney (HEK293T) cells expressing luciferase-tagged ELG1. HEK293T ELG1-luciferase reporter, luminescence, 16 h; DNA damage induced by 5-fluorouridine. Potency, µM (doses to about 46.1 µM), for the others: at the top dose activity change, negative = inhibition, most hits filed as inhibitors. 330,000 compounds, 2.3% hits; note: % is set by controls: 0 for no effect and ±100 for the full control effect; nearly all actives have a fitted effect of over 55% in size
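Quantitative HTS, concentration-response format. 2,000 cells/well co-treated with 5-fluorouridine and compound, 16 hr in 5% CO2 at 37 °C; ONE-Glo luminescence read after 30 min.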
SMN2 splice up = qHTS Assay for Enhancers of SMN2 Splice Variant Expression; HEK293 SMN2-luciferase splicing reporter, luminescence, 30-36 h; Potency, µM (titrated, usually from 46.1 µM), inactives show at the top dose activity change, positive = activation, hits mostly activators; 210,000 compounds, 2.8% hits; AID 1458, 2008; note: % of control where 0% means no effect; nearly all actives have a fitted effect of over 55% in size
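HEK293 cells carry an SMN2 […]–luciferase reporter in which exon 7 inclusion puts luciferase in frame. Cells were plated 10-12 h before compound addition, then incubated 30-36 h at 37C. ONE-Glo luminescence was read; sodium butyrate at 4.5 mM final served as control.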
FLuc modulator = qHTS profiling assay for firefly luciferase inhibitor/activator using purifed enzyme and Km concentrations of substrates (counterscreen for miR-21 project); Luciferin 4-monooxygenase (Photinus pyralis), P08659; purified FLuc, Km substrates, luminescence inhibition; Potency, µM (top dose mostly 57.5 µM), for inactives: top-dose activity change, negative = inhibition, hits mostly inhibitors; 360,000 compounds, 6.9% hits; AID 588342, 2011;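 note: plate controls were vehicle for no effect and reference inhibitor for full effect; nearly all actives have a fitted effect of over 55% in size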
Target sequence (P08659 whole entry, looked up): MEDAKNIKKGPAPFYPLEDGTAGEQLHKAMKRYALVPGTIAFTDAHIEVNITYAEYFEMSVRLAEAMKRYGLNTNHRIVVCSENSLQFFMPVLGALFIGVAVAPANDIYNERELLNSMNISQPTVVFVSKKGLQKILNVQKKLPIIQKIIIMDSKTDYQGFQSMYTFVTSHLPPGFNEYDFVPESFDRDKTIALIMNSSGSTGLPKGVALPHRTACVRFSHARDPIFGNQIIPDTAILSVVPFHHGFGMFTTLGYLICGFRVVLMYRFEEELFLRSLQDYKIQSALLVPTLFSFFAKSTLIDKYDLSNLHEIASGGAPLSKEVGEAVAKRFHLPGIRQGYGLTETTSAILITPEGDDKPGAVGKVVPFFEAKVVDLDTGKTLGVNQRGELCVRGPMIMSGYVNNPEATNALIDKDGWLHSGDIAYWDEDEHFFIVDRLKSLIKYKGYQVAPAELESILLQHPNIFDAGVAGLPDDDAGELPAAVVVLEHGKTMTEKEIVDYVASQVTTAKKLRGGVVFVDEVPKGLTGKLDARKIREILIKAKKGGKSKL
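Biochemical qHTS of compounds, final roughly 60 µM downward over six points, against 10 nM purified firefly luciferase using Km concentrations of substrates (10 uM D-luciferin, 10 uM ATP) in Tris acetate pH 7.5 buffer; luminescence output.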
ELG1 genotoxic = qHTS screen for small molecules that induce genotoxicity in human embryonic kidney (HEK293T) cells expressing luciferase-tagged ELG1 | HEK293T ELG1-luciferase reporter, luminescence, 16 h | Potency, µM (series often up to 46 µM), without a hit: at the top dose activity change, positive = activation, actives largely listed as activators | 330,000 compounds, 1.3% hits; note: % of control where 0% means no effect; nearly all actives have a fitted effect of over 60% in size
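HEK293T cells expressing luciferase-tagged ELG1 were exposed to compound or DMSO vehicle for 16 hr at 37 °C and 5% CO2. Luciferase activity was then measured with ONE-Glo after 30 min at room temperature.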
Rab9 prom act = qHTS Assay for Rab9 Promoter Activators; Huh7 Rab9 promoter-luciferase reporter, luminescence, 24 h; Potency, µM (series often up to 9.22 µM), without a hit: at the top dose activation, negative = inhibition, hits mostly activators; 320,000 compounds, 2.8% hits; AID 485297, 2010; note: % of control where 0% means no effect; nearly all actives have a fitted effect of over 60% in size
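Huh7 cells stably carrying a Rab9 promoter-luciferase reporter, 1500 cells per well in OP-MEM I with 10% FBS, treated with compound 24 hours at 37C. Luciferase activity read by luminescence after 10 minutes with Amplite reagent.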
NPC1 prom act = qHTS Assay for NPC1 Promoter Activators; Huh7 NPC1 promoter luciferase reporter, 24 h; Potency, µM (titrated, usually from 9.22 µM), inactives show top-dose activation, most hits filed as activators; 320,000 compounds, 2.4% hits; AID 485313, 2010; note: % of control where 0% means no effect; nearly all actives have a fitted effect of over 60% in size
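NPC1 promoter–luciferase Huh7 cells; 24 h compound; luminescence.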
* = called active by the depositor; ? = inconclusive; nt = no result given; [ ] = remark or other dose. Only some compounds are listed: those with a hit (about 9.3% of all), similar ones and a draw of the others. Calls come from the whole dose curve; as a rule, active = well fitted curve in the direction sought with a large enough effect; inconclusive = small, poorly fitted or top-dose-only effect, or another doubt; inactive = no such curve, though single readings can be large; an effect the other way counts as inactive or inconclusive. Potency is the fitted concentration of half-maximal effect.

SMILES	ELG1 repair inh	SMN2 splice up	FLuc modulator	ELG1 genotoxic	Rab9 prom act	NPC1 prom act
CCOC(=O)c1ccc(NC(=S)NNC(=O)c2cc(-c3cccnc3)nc3ccccc23)cc1	14.6µM*	nt	21.3µM*	-16.7%	11.1%	3.8%
CCn1c(NN)nc2sc3c(c2c1=O)CCC3	0.0%	-11.3%	-13.7%	-5.5%	4.1%	-3.9%
CCOc1cc(C(=O)Nc2cc(C)ccc2OC)ccc1OCC(=O)N1CCCCC1	-7.0%	4.6%	0.9%	-2.5%	-0.6%	-4.3%
Cc1cc(N2CCCCC2)n2nc(C)c(-c3ccccc3)c2n1	?	nt	19µM*	-2.1%	7.9%	9.2%
Cc1ccc(C(=O)n2nnc3ccccc32)cc1[N+](=O)[O-]	20.7%	3.6%	-6.6%	2.2%	9.4%	0.2%
Cc1cccc(NCC(=O)N/N=C/c2ccc(Br)cc2)c1	1.0%	nt	0.6%	0.9%	-2.8%	-0.8%
Brc1ccccc1-n1nnc(-c2cccnc2)n1	?	nt	16.9µM*	10.1%	?	?
c1ccc2[nH]c(SCc3ccc(-c4nnco4)cc3)nc2c1	?	25.5%	10.7µM*	?	3.55µM*	?
Cc1cc(C)cc(NS(=O)(=O)c2ccc(NC(=S)NC(=O)c3cccs3)cc2)c1	-23.5%	-38.9%	-1.4%	-4.4%	-1.4%	-4.3%
COc1ccc2oc(C(=O)Nc3cccc(S(=O)(=O)N4CCOCC4)c3)c(C)c2c1	?	nt	6.01µM*	-5.5%	0.9%	1.8%
Cc1noc(C)c1CSCC(=O)OCC(=O)NC1CCCCC1	-3.6%	-6.1%	0.1%	-2.0%	1.6%	3.1%
Cc1cc(OC(C)C(=O)N2CCN(c3ccccc3)CC2)c2c(C)c(C)c(=O)oc2c1 (centres undefined)	16.4µM*	nt	-0.1%	-20.2%	-4.9%	-1.6%
Cc1cccc(NC(=S)NC(C)(C)CC(C)(C)C)c1	?	-28.7%	-2.0%	-13.5%	-23.4%	-6.3%
Cc1ccc(NC(=O)c2cc3nc(-c4ccccc4)cc(-c4ccccc4)n3n2)cc1	nt	15.2%	6.8%	nt	nt	nt
On1c2c(c3c4nonc4ccc31)CCCC2	13µM*	4.9%	-12.0%	0.6%	0.2%	8.3%
COc1ccc(CCNc2cc(N3CCN(C(=O)c4ccccc4F)CC3)ccc2[N+](=O)[O-])cc1OC	4.11µM*	-44.3%	1.6%	-12.5%	-39.9%	-31.8%
COc1ccc(CCN2C(=O)CN(C3CCCCCC3)C(=O)C2c2ccc(Cl)cc2)cc1OC (centres undefined)	nt	nt	-1.5%	nt	nt	nt
COc1ccc(-c2noc(N3CCC(C(=O)Nc4ccccc4Cl)CC3)n2)cc1	?	nt	4.3%	-18.4%	4.1%	-7.2%
CC(C)c1nnc(NC(=O)CCC(=O)Nc2ccccc2)s1	6.1%	nt	0.6%	-0.1%	1.2%	-2.9%
C=C1/C=C(\C)C(C)(O)CC(O)CC(=O)C(O)C(O)C(C)CC(C)OC(=O)/C(C)=C/CC/C=C/C(OC)C(O)CC(C)C1 (centres undefined)	14.6µM*	nt	nt	-4.4%	nt	nt
Cc1ccc(S(=O)(=O)Nc2cccc(-c3ccc(N4CCCCCC4)nn3)c2)cc1	?	nt	5.36µM*	?	?	?
CC(=O)c1cccc(OCc2cc(C(=O)NCCC3=CCCCC3)no2)c1	?	nt	9.53µM*	?	?	2.51µM*
O=S(=O)(Nc1nc2ccccc2nc1Cl)c1ccc2c(c1)OCCO2	?	nt	?	-4.3%	2.7%	-1.6%
CCc1c(C)nc(SCC(=O)c2cccs2)c(C#N)c1C	?	15.8µM*	2.69µM*	9.2µM*	?	3.16µM*
CN1CCN(C/C(=C2/N=C(c3ccccc3)OC2=O)N(C)C)CC1	14.0%	-5.4%	3.7%	3.6%	-5.0%	-5.1%
SMILES	ELG1 repair inh	SMN2 splice up	FLuc modulator	ELG1 genotoxic	Rab9 prom act	NPC1 prom act
CCOC(=O)C1CCN(C2=NC(=O)/C(=C/c3ccccc3OC)S2)CC1	1.4%	nt	?	0.2%	-1.0%	8.5%
N#C/C(=C(/O)CSc1ccccn1)c1nc2ccccc2s1	14.0%	76.6%	21.3µM*	6.2%	-6.5%	0.0%
Cc1cccc2nc(CSc3nnc4ccccn34)cn12	nt	?	10.7µM*	nt	nt	nt
O=C(NNC1=C(C(=O)C(F)(F)F)CCC1)c1ccccc1O	?	-24.2%	26.9µM*	-23.5%	25.7%	13.2%
CC1CCN(c2ccc(NC(=O)c3ccc(Br)o3)cc2)CC1	?	nt	1.9µM*	1.46µM*	1µM*	1µM*
Cc1cccc(C(=O)OCc2cc(=O)n3nc(C4CCCCC4)sc3n2)c1	nt	nt	6.0%	nt	nt	nt
C/C(=N\NC(=O)c1ccc([N+](=O)[O-])cc1Cl)c1ccccc1	?	nt	?	?	3.55µM*	?
O=C(COC(=O)c1ncc(Cl)c(Cl)c1Cl)c1ccc(Cl)s1	10.3%	17.0%	12µM*	0.8%	4.1%	10.2%
CC/C(=N\Nc1ccnc2cc(Cl)ccc12)c1ccc(O)cc1	-3.7%	nt	?	-2.7%	-0.7%	-2.8%
Cc1nn(-c2nc3ccccc3[nH]2)c(N)c1-c1ccc(Cl)cc1	?	?	8.49µM*	7.6%	3.55µM*	?
COc1cccc(-c2cc3nc(-c4ccccc4)cc(=O)n3[nH]2)c1	?	nt	12µM*	?	0.3%	-11.0%
COc1cc(NC(=O)c2sc(C)nc2C)c(OC)cc1NC(=O)c1ccccc1	14.6µM*	nt	1.7%	-10.4%	-5.7%	-3.4%
CCc1nc(NCCCN2CCOCC2)c2oc3ccccc3c2n1	?	16.7%	-11.3%	-8.2%	-5.3%	-2.6%
CSCC[C@H](N)C(=O)NC[C@H]1O[C@@H](n2cnc3c(N)ncnc32)[C@H](O)[C@@H]1O	?	nt	nt	8.1%	nt	nt
O=C(CSc1nc2ccccc2n1Cc1ccc(Cl)cc1)N/N=C/c1ccc(C(=O)O)cc1	-14.0%	-1.7%	?	1.4%	-9.3%	-6.3%
CCOC(=O)C1=C(c2ccccc2)c2ccccc2N(S(=O)(=O)C(F)(F)F)C1C(=O)OCC (centres undefined)	16.4µM*	nt	nt	-1.3%	nt	nt
COc1ccc(/C=C/C(=O)N2CCCc3ccccc32)cc1	?	nt	?	10.5%	4.4%	8.7%
COc1ccccc1/C=C/C=N/n1c(-c2ccncc2)n[nH]c1=S	0.0%	14.7%	12µM*	3.1%	1.6%	-3.6%

Source: PubChem BioAssay
